Consider 39 sequences from the supplement of paper PMC6555819.

The first experiment has as its system RXRa homodimer (NR concentration 180 nM). The experiment can be described thus: PBM binding z-score (relative to random genomic background probes); higher = stronger binding; sequences stand for … in GC…GCGATTGACAGCGTAGAATGAAGG
In a few lines: (§1)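 Antibodies against each partner of ligand-free nuclear receptor dimers (one per run) detected binding on custom Agilent 4×180K protein-binding microarrays after 1 h incubation. The double-stranded probes had 34-nt variable regions carrying direct-repeat seeds, single-nucleotide variants, half-site ablations and random human genomic background sequences. Binding z-scores, from regression-normalized fluorescence, use the random background probes as reference.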
TAGCCTAGGTCATGCGGGACAGTATAGTGTCGGC yielded a PBM binding z-score of 3.05.
With CCTCGGAGGACAACAGGAGGTCATAGCTGCCAGA, the PBM binding z-score came out at 3.09.
On the same count and under the same terms, then CGCACTAGGTCATCCAGGACAGTGAATACATTGA, with 2.76; and TAGCCTAGGTCGTTCAGGGGCCAGTATAGAAAGC, with 0.583; and CTATGTAGGTCAAGGGGGTCATTCAGTTTGAAAG, with 7.64.
In turn, ATATGTAGGTTATCTGGGGTCATTCAGACTAGGC registered a PBM binding z-score of 5.88.
The sequence TCTCGGAGGACACAAAGGTCAGAGCTTTCCAGAG displayed a PBM binding z-score of 4.32.
CGTCCAAGGTCGAAGGTCAGTGAAGAGATGACGG had a PBM binding z-score of 6.09.
The sequence TAGCCTAGGTCATTCAGGGGCCACTATAGAAAGC yielded a PBM binding z-score of 3.21.
Same read-out and setting: then AGTCAAAGTTCAGGACGACGTAACGTAAAGCACG, with 2.66; and CCTAGTGGGCCAAGGTCATTGATCAGTCAAAGCA, with 3.2; and AGAATGAGGTTAAACGTAGATCAGGGAAGAAAGT, with 3.22.
The same measure, in the same setting: then CCTAGTTGGTCAAGGTCACATACGCTATAGGTAC, with 3.89; and TTACCAAGGTCAAGGTCGTTGATCCCTCTGTAGA, with 6.84; and CCTTACGGGTCAAGGTTATAGCCCGGGTGGTACG, with 5.76.
On the same count and under the same terms, the figure for TCTGCTAGGTCATCGATGGTCAGCTAATCTGCTA is 2.73; for CTATGTGGGTTAAGGGGGTCATTCAGTTTGAAAG it is 6.11.

In another experiment the test system is THRa:RXRa (NR concentration 90 nM, RXRa partner concentration 90 nM). The experiment is described as above. In a few lines:
as §1
Regarding ATATGTAGGTTACATCCGGGTCATCCAGGCTATG, the PBM binding z-score turned out to be 3.89.
In the case of TCTGCTAGGTCAACGATGGTCAGTTAATCTGCTA, the PBM binding z-score came out at 2.93.
On the same count and under the same terms, then CGTCCAAGGTCACGGTCAGTGAAAGAGACTCGAA, with 4.29.
The same measure, in the same setting: then CCAGACAGGTGAGAAGGTAACTCAGCCTCGATTA, with 0.425; and GATACAGGGTCGGCTAGAGGCCAGAGTATGGAAA, with 1.22.
CCTAGTTGTTCAGGAGGTCACACACCGGATATGA came in with a PBM binding z-score of 3.62.
TCGAGTAGGTCACGGGGGCATTCAGGGATGAAGA: the PBM binding z-score turned out to be 4.48.
Still for that read-out and setting: then AGAATGAGGTTAAGTTCAGGGAAACAGAATACAT, with 3.34; and CCTACTGGGCCAAAAAGGTCATTGATGCCGATAA, with 3.12.
As to AATACAGGGTCACGAGGCCAGAGTAGGTACGAAT, the PBM binding z-score turned out to be 4.06.
With CCTTACGGGTAACGAGGTTATAGCACGACGAGCG, the PBM binding z-score is 1.35.
With CCTACTGGGCCAAAAAGTTCATTGATGCCGATAA, the PBM binding z-score is 0.849.
In turn, AGAATGAGGTCAAGATCAGGGAAACAGAATACAT registered a PBM binding z-score of 4.29.
Turning to CTATGTAGGTTAGGGGGGTCATTCAGTTTGAAAG, the PBM binding z-score worked out at 4.21.
TGTCAATGTTCAAAGGTAACGTAAGTATCCACAC came in with a PBM binding z-score of 1.24.
The same measure, in the same setting: then CGTCCAAAGTCAAAGGTCAGTGAAGAGATGACGG, with 2.81; and ATATGTAGGTTAGCTGAGGTCATTCAGACTAGGC, with 5.33.
TCTAGTTGGTCACGGAGGTCCCACACGACGGGTA: the PBM binding z-score came out at 0.42.
Same read-out and setting: the figure for CGAACTAGGTCGAGGACAGTGAATCTCCGCACGC is 2.11.
In turn, CAAACTAGGTCACCGAAAGGTCAAAGTCCGCATG came in with a PBM binding z-score of 4.72.
The same measure, in the same setting: the figure for CCTGCTAGGTCATGGTCAGCGAATCTACAGTATG is 2.9; for CGTCCAAGGTCAAGGTCAATGAAAGAGACTCGAA it is 4.35; for TAGCCTAGGTCATGCGGGACAGTATAGTGTCGGC it is 3.04.
On the same count and under the same terms, the figure for CCTCGGAGGACAACAGGAGGTCATAGCTGCCAGA is 3.58; for CGCACTAGGTCATCCAGGACAGTGAATACATTGA it is 3.73; for TAGCCTAGGTCGTTCAGGGGCCAGTATAGAAAGC it is 2.04.
On the same count and under the same terms, then CTATGTAGGTCAAGGGGGTCATTCAGTTTGAAAG, with 4.27; and ATATGTAGGTTATCTGGGGTCATTCAGACTAGGC, with 5.46; and TCTCGGAGGACACAAAGGTCAGAGCTTTCCAGAG, with 3.45.
CGTCCAAGGTCGAAGGTCAGTGAAGAGATGACGG came in with a PBM binding z-score of 3.04.
On the same count and under the same terms, then TAGCCTAGGTCATTCAGGGGCCACTATAGAAAGC, with 3.89.
Same read-out and setting: the figure for AGTCAAAGTTCAGGACGACGTAACGTAAAGCACG is 2.02; for CCTAGTGGGCCAAGGTCATTGATCAGTCAAAGCA it is 3.45; for AGAATGAGGTTAAACGTAGATCAGGGAAGAAAGT it is 2.55.
CCTAGTTGGTCAAGGTCACATACGCTATAGGTAC returned a PBM binding z-score of 3.96.
The same measure, in the same setting: then TTACCAAGGTCAAGGTCGTTGATCCCTCTGTAGA, with 4.38.
For the sequence CCTTACGGGTCAAGGTTATAGCCCGGGTGGTACG, the PBM binding z-score stood at 3.1.
On the same count and under the same terms, the figure for TCTGCTAGGTCATCGATGGTCAGCTAATCTGCTA is 3.33; for CTATGTGGGTTAAGGGGGTCATTCAGTTTGAAAG it is 4.29.
